Test results published in article PMC5540273 (PLoS ONE, 2017).

Columns and labels:
Details in all cases: concentration: 1 μM, replicates: in singlicate; n = 1
MYO3B = test system: MYO3B
NDR1 = test system: T1, NDR1
T1 construct: gene STK38

NDR2 = test system: NDR2
NEK10 = test system: NEK10
NEK11 = test system: NEK11
NEK1 = test system: NEK1
NEK2 = test system: NEK2
NEK3 = test system: NEK3
NEK4 = test system: NEK4
NEK5 = test system: NEK5
NEK6 = test system: NEK6
NEK7 = test system: NEK7
NEK9 = test system: NEK9
NIK = test system: T2, NIK
T2 construct: gene MAP3K14

NIM1 = test system: T3, NIM1
T3 construct: gene MGC42105

NLK = test system: NLK
OSR1 = test system: T4, OSR1
T4 construct: gene OXSR1

PAK1 = test system: PAK1
PAK2 = test system: PAK2
PAK3 = test system: PAK3
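Further: KINOMEscan kinase panel screen.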

SMILES	%Inh (MYO3B) [%]	%Inh (NDR1) [%]	%Inh (NDR2) [%]	%Inh (NEK10) [%]	%Inh (NEK11) [%]	%Inh (NEK1) [%]	%Inh (NEK2) [%]	%Inh (NEK3) [%]	%Inh (NEK4) [%]	%Inh (NEK5) [%]	%Inh (NEK6) [%]	%Inh (NEK7) [%]	%Inh (NEK9) [%]	%Inh (NIK) [%]	%Inh (NIM1) [%]	%Inh (NLK) [%]	%Inh (OSR1) [%]	%Inh (PAK1) [%]	%Inh (PAK2) [%]	%Inh (PAK3) [%]
CN(C1=C(c2ccccc2)C(=O)NC1=O)c1ccccc1 [SB-334860]	0	26	24	15	0	8	0	9	0	23	15	0	17	0	34	35	4	0	0	0
Cc1nnc(-c2ccc3occ(-c4ccc(C(C)O)cc4)c3c2)o1 (centres unmarked)	0	18	55	30	0	0	0	3	0	0	4	0	0	0	0	2	25	14	16	23
O=C(NOCC1CC1)c1ccc(F)c(F)c1Nc1ccc(I)cc1Cl	0	0	0	0	0	0	0	26	0	0	0	0	0	0	0	0	0	0	0	0
Nc1nccc(-c2c(-c3ccc(F)cc3)ncn2C2CCN(CC(F)(F)F)CC2)n1 [SB-236560]	0	38	0	42	0	0	0	24	0	16	0	0	20	13	50	60	0	0	0	100
COc1ccc(Nc2nccc(N3CCC(NC(=O)Nc4cc(C)ccc4C)C3)n2)cc1 (centres unmarked) [GSK1379741]	0	7	0	1	20	0	0	0	0	6	0	0	9	7	7	35	1	7	0	0
O=C(NCCNc1ccnc(Nc2ccc(F)cc2)n1)Nc1ccccc1F [GSK1379880]	0	0	0	12	0	0	0	11	15	0	0	0	11	9	14	28	20	2	0	0
N#Cc1ccc(-c2cc(-c3c[nH]nc3-c3ccccn3)ccn2)cc1 [GW693028]	0	14	0	11	5	0	0	8	20	5	0	0	0	18	35	16	4	8	9	0
CCn1cnc2c(N)ncnc21 [GW345098]	0	15	8	39	0	0	13	3	12	10	29	14	0	6	0	37	0	9	0	58
c1ccc(-c2n[nH]cc2-c2ccnc3ccccc23)nc1 [GW271431]	0	17	0	8	0	0	2	14	3	22	0	0	58	4	21	58	13	16	20	6
COc1cc2ncn(-c3cc(OCc4sccc4Cl)c(C(N)=O)s3)c2cc1OC [GSK448459]	0	0	0	0	0	13	97.1	4	0	11	0	0	0	22	30	0	11	17	10	20
